This note sets out measurements from PMC7862700, “An all-to-all approach to the identification of sequence-specific readers for epigenetic DNA modifications on cytosine”.

Common to all, as to test: DAPPL (digital affinity profiling via proximity ligation, sequencing); 10 mM Tris-HCl pH 7.5, 50 mM NaCl, 1 mM DTT, 4% glycerol, room temperature, 30 min; GST-TFs on glutathione beads, 16-mer random dsDNA library, 0.1% formaldehyde crosslink after washing; high values mean tight binding
One test addresses T1, FLI1 (Homo sapiens, UniProt Q01543 1-452).
T1 sequence: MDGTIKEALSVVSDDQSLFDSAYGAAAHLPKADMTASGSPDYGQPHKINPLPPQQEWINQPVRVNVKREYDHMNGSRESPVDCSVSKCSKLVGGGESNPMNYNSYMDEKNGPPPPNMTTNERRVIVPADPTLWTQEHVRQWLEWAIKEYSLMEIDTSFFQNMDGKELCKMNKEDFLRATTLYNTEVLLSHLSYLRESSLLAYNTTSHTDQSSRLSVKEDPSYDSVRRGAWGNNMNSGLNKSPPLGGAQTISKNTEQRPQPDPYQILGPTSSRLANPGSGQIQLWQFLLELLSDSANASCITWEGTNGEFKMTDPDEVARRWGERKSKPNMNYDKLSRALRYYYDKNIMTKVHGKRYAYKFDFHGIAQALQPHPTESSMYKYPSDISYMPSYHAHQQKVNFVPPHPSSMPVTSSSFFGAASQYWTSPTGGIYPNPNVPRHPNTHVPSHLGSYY
The settings on record: protein: recombinant; tags: N-terminal GST; dsDNA, one strand shown. In a few lines:
(§1)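 Beads coated with glutathione captured GST-fused human transcription factors that had been expressed in yeast, and the factors were then given DNA barcodes and pooled with a tag-only sample. The pools were incubated with 200 nmole of a random double-stranded 16-mer DNA library in Tris/NaCl/DTT/glycerol buffer for 30 min at room temperature, washed, crosslinked with 0.1% formaldehyde and proximity-ligated with BsaI/T4 ligase at 37 °C for 1 h. PCR amplification and Illumina NextSeq500 sequencing came last. Binding signal is each hexamer's read frequency for a factor divided by its frequency for the tag-only sample.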

The target in another test is T2, ELK1 (Homo sapiens, UniProt P19419 1-428).
T2 sequence: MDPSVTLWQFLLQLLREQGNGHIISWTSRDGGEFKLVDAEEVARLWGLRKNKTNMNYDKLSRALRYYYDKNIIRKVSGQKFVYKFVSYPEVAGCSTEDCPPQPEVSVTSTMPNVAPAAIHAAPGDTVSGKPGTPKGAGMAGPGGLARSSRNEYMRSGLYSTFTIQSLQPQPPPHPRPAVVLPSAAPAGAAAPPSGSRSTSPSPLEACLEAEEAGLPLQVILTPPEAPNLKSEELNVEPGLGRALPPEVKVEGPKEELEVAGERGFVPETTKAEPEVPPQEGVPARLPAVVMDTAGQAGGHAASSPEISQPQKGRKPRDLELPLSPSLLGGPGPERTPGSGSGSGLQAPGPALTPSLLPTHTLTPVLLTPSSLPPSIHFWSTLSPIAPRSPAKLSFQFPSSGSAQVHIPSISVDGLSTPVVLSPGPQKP
The settings on record: protein: recombinant; tags: N-terminal GST; dsDNA, one strand shown. In short, it runs like this:
as §1

Another test concerns the target T3, GABPA (Homo sapiens, UniProt Q06546 1-454).
T3 sequence: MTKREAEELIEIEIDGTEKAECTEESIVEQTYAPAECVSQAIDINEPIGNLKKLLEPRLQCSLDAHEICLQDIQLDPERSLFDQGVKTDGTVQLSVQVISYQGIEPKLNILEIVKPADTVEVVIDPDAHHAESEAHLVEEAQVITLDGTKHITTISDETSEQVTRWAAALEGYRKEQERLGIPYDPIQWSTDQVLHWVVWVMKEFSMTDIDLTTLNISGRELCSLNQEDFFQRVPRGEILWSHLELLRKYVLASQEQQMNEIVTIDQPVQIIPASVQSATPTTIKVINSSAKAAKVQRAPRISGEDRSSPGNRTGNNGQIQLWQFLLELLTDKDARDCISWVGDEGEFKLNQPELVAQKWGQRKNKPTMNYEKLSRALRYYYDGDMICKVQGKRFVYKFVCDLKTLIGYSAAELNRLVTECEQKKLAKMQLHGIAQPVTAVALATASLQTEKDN
The settings on record: protein: recombinant; tags: N-terminal GST; dsDNA, one strand shown. In short, it runs like this:
as §1

In a further test the target is T4, ERG (Homo sapiens, UniProt P11308 1-479).
T4 sequence: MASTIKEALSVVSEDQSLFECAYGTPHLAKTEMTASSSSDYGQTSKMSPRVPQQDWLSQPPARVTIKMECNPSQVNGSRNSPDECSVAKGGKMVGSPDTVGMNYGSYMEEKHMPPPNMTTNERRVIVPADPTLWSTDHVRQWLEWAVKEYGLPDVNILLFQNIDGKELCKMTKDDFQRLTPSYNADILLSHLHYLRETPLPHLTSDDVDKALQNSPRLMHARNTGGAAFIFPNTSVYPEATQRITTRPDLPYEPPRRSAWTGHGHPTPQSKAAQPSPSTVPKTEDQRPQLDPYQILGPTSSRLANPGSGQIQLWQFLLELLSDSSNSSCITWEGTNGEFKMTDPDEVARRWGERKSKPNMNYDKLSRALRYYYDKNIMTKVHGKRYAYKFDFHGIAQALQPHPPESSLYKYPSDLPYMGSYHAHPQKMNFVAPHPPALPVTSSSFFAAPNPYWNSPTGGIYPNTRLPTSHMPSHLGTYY
The settings on record: protein: recombinant; tags: N-terminal GST; dsDNA, one strand shown. In short, it runs like this: as §1

Another test addresses ELF1 (Homo sapiens, UniProt P32519 1-619). The settings on record: protein: recombinant; tags: N-terminal GST; dsDNA, one strand shown. In short, it runs like this:
as §1

The next test has as its target T5, EHF (Homo sapiens, UniProt Q9NZC4 1-300).
T5 sequence: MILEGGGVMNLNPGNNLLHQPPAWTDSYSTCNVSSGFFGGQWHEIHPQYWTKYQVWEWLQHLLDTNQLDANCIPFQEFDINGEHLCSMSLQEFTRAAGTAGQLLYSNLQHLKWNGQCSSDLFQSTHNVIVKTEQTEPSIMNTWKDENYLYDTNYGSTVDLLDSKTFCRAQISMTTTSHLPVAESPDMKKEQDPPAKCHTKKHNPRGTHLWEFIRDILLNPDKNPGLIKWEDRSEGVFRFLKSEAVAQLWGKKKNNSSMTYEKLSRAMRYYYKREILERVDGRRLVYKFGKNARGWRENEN
The settings on record: protein: recombinant; tags: N-terminal GST; dsDNA, one strand shown. In short, it runs like this: as §1

In a further test the target is SPI1 (Homo sapiens, UniProt P17947 1-270). The conditions noted are these: protein: recombinant; tags: N-terminal GST; dsDNA, one strand shown. In a few lines:
as §1

In a further test the target is SPIB (Homo sapiens, UniProt Q01892 1-262). The settings on record: protein: recombinant; tags: N-terminal GST; dsDNA, one strand shown. In a few lines:
as §1

The target of the next test is T6, ELK3 (Homo sapiens, UniProt P41970 1-407).
T6 sequence: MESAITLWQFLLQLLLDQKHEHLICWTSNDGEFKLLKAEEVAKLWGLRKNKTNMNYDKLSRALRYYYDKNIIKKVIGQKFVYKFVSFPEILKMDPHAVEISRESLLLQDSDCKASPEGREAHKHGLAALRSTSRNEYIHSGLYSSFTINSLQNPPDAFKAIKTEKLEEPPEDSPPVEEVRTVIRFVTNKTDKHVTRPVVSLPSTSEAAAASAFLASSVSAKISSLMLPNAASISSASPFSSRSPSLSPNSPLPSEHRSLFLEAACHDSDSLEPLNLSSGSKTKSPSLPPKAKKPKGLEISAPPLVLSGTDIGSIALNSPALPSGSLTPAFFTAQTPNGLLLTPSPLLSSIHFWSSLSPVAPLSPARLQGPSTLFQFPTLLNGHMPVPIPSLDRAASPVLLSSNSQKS
The settings on record: protein: recombinant; tags: N-terminal GST; dsDNA, one strand shown. In short, it runs like this:
as §1

In another test the target is T7, FEV (Homo sapiens, UniProt Q99581 1-238).
T7 sequence: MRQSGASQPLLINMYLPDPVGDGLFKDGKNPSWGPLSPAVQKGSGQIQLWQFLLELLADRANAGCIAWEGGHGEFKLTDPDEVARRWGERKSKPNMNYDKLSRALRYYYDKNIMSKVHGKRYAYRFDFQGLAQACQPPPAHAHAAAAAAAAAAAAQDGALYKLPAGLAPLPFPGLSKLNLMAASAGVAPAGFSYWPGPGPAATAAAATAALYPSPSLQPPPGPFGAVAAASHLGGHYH
The conditions noted are these: protein: recombinant; tags: N-terminal GST; dsDNA, one strand shown. In a few lines: as §1

The target of the next test is ETV5 (Homo sapiens, UniProt P41161 1-510). The conditions noted are these: protein: recombinant; tags: N-terminal GST; dsDNA, one strand shown. In short, it runs like this:
as §1

The next test deals with HSF1 (Homo sapiens, UniProt Q00613 1-529). The conditions noted are these: protein: recombinant; tags: N-terminal GST; chain copies: 3; dsDNA, one strand shown. In short, it runs like this: as §1
The target of the next test is T8, SPIC (Homo sapiens, UniProt Q8N5J4 1-248).
T8 sequence: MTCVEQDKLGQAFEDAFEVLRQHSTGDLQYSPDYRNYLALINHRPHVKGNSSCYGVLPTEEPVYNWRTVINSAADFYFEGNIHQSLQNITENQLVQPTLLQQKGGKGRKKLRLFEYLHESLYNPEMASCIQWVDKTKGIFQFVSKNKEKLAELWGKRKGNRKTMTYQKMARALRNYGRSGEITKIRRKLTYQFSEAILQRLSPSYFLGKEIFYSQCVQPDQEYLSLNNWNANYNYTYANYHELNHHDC
The conditions noted are these: protein: recombinant; tags: N-terminal GST; dsDNA, one strand shown. In a few lines: as §1

The target in the next test is ELF4 (Homo sapiens, UniProt Q99607 1-663). The settings on record: protein: recombinant; tags: N-terminal GST; dsDNA, one strand shown. In short, it runs like this:
as §1

A further test addresses T9, ELK4 (Homo sapiens, UniProt P28324-2 1-405).
T9 sequence: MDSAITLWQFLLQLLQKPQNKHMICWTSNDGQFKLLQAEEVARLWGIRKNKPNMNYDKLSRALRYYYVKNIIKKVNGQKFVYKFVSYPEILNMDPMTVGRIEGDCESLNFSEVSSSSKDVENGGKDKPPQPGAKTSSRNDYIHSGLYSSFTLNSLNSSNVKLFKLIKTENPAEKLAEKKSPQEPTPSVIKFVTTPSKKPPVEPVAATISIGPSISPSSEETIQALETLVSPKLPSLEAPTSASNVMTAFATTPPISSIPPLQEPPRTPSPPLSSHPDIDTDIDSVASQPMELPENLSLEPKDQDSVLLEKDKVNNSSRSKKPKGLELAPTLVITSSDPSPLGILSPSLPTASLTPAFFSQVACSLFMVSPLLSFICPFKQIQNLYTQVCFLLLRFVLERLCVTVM
The conditions noted are these: protein: recombinant; tags: N-terminal GST; dsDNA, one strand shown. In short, it runs like this:
as §1

A further test addresses T10, ETV2 (Homo sapiens, UniProt O00321 1-342).
T10 sequence: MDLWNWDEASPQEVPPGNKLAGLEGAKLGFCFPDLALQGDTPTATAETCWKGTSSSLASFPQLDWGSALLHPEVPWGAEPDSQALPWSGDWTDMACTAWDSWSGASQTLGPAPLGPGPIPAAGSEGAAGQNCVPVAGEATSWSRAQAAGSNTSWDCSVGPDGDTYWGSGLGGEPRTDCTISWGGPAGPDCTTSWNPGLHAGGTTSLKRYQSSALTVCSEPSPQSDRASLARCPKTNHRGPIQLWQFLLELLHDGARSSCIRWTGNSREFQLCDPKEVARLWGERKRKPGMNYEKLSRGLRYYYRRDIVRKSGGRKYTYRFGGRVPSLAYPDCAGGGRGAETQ
The conditions noted are these: protein: recombinant; tags: N-terminal GST; dsDNA, one strand shown. In a few lines:
as §1

Another test has as its target T11, ELF3 (Homo sapiens, UniProt P78545 1-371).
T11 sequence: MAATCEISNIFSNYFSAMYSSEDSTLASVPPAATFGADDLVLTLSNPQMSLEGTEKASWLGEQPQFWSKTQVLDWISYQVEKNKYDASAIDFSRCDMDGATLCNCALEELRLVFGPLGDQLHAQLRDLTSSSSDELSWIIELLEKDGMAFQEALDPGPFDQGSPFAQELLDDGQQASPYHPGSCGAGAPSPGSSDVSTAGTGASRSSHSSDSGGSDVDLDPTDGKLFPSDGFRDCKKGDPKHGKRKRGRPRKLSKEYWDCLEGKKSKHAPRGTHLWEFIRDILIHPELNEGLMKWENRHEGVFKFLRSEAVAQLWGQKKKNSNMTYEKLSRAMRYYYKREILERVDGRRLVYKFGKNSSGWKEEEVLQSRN
The settings on record: protein: recombinant; tags: N-terminal GST; dsDNA, one strand shown. In a few lines: as §1

The target of another test is CRX (Homo sapiens, UniProt O43186 1-299). The settings on record: protein: recombinant; tags: N-terminal GST; dsDNA, one strand shown. In short, it runs like this: as §1
For the next test, the target named is ETV1 (Homo sapiens, UniProt P50549 1-477). The conditions noted are these: protein: recombinant; tags: N-terminal GST; dsDNA, one strand shown. In short, it runs like this: as §1
Chain of ETV1 (P50549 whole entry): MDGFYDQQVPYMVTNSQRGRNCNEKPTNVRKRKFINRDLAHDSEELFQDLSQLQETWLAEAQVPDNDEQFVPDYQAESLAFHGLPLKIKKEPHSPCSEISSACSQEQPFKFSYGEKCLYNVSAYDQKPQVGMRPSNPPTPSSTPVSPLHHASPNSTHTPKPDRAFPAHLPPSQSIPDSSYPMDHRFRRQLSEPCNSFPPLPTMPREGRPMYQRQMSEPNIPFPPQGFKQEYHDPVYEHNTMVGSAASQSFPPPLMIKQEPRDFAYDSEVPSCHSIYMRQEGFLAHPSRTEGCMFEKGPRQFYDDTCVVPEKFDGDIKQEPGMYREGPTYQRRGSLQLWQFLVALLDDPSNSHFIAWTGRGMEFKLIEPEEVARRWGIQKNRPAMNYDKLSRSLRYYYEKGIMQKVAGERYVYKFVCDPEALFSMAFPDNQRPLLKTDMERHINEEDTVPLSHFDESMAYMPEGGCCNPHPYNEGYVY

Chain of SPIB (Q01892 whole entry): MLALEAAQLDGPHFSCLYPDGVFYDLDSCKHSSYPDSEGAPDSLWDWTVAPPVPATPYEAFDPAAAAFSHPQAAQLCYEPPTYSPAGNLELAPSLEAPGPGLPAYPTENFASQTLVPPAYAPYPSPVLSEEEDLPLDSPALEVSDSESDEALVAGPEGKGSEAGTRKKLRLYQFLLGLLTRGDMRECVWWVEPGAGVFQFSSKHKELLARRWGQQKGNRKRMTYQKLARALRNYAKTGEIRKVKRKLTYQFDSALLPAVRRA
Chain of ETV5 (P41161 whole entry): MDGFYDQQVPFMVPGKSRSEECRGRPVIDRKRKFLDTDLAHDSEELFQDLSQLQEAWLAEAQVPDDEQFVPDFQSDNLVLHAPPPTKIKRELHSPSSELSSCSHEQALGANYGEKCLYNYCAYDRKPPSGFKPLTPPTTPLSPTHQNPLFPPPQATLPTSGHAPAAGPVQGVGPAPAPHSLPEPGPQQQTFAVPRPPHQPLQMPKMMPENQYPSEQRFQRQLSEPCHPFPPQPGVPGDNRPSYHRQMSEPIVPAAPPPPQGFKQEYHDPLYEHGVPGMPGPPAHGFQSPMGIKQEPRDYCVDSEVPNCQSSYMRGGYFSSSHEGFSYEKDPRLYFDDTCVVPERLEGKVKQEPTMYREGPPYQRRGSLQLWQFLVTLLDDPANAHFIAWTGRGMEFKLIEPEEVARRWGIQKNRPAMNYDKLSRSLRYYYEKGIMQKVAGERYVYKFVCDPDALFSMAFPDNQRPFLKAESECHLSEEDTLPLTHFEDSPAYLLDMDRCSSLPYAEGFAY
Chain of HSF1 (Q00613 whole entry): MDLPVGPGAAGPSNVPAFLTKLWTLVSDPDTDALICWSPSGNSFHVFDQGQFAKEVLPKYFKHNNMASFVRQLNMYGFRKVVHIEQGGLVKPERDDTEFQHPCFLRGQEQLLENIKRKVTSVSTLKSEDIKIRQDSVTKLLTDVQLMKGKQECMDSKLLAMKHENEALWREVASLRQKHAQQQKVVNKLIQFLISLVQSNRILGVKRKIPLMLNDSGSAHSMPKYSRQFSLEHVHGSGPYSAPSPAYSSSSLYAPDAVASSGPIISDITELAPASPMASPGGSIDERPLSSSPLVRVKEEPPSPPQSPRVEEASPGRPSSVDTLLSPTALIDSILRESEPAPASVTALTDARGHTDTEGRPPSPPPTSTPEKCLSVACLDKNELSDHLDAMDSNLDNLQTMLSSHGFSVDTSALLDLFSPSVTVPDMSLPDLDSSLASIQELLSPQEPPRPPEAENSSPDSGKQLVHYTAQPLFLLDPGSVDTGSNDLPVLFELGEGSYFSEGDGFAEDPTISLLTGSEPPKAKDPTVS
Chain of ELF4 (Q99607 whole entry): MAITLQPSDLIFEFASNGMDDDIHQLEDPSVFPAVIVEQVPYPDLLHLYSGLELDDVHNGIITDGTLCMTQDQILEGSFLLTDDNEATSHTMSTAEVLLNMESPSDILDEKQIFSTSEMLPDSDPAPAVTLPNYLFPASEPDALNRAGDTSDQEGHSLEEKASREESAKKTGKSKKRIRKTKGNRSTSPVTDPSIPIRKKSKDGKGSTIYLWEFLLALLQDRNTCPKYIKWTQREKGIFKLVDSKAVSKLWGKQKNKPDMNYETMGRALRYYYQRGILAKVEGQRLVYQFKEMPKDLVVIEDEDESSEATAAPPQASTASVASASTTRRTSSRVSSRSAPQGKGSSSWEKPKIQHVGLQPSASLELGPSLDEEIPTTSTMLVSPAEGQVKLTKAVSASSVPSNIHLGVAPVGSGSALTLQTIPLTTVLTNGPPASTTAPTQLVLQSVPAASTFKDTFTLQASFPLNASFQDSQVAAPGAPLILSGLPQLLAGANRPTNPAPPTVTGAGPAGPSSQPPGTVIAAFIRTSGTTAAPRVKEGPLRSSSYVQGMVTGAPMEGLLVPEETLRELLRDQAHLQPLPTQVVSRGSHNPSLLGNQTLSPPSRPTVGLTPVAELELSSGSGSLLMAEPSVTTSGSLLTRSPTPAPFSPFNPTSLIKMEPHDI
Chain of CRX (O43186 whole entry): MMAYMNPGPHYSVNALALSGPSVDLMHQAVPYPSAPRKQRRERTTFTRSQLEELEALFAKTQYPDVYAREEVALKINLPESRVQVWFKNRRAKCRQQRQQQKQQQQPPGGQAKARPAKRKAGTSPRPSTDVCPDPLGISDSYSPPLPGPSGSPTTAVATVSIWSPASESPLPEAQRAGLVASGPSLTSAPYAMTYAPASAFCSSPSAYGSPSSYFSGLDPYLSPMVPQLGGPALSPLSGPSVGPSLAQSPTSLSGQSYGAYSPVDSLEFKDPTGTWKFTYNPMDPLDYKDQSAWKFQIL
Chain of ELF1 (P32519 whole entry): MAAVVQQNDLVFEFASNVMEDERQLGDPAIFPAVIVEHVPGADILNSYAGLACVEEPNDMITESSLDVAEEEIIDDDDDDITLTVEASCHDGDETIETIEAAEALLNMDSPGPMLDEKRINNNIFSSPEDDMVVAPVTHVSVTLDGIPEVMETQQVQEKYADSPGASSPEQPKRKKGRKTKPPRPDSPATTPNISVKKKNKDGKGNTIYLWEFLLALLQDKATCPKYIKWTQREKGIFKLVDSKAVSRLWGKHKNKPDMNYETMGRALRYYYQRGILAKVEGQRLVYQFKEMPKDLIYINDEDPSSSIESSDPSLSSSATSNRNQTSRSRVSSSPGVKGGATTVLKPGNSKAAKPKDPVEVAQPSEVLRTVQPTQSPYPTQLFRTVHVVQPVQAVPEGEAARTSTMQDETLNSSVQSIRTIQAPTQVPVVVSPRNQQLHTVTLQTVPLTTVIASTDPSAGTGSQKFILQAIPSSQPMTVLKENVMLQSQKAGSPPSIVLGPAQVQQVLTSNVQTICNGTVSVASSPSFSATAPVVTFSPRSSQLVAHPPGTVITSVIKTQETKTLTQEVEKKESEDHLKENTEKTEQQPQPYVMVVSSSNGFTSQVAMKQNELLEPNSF

Regarding GCCTTT, the binding signal was 1.33 fold enrichment (6-mer frequency, TF over GST control) with FLI1; 1.3 fold enrichment (6-mer frequency, TF over GST control) with ELK1; 1.32 fold enrichment (6-mer frequency, TF over GST control) with GABPA; 1.2 fold enrichment (6-mer frequency, TF over GST control) in the test with ERG; 1.28 fold enrichment (6-mer frequency, TF over GST control) with ELF1; 1.35 fold enrichment (6-mer frequency, TF over GST control) in the test with EHF. For the same sequence, the binding signal with SPI1 is 1.49 fold enrichment (6-mer frequency, TF over GST control); with SPIB, 1.35 fold enrichment (6-mer frequency, TF over GST control); in the test with ELK3 it was 1.27 fold enrichment (6-mer frequency, TF over GST control); in the test with FEV it was 1.41 fold enrichment (6-mer frequency, TF over GST control); with ETV5, 1.25 fold enrichment (6-mer frequency, TF over GST control); with HSF1 it was 1.24 fold enrichment (6-mer frequency, TF over GST control). In addition, the binding signal with SPIC is 1.56 fold enrichment (6-mer frequency, TF over GST control); with ELF4 it was 1.36 fold enrichment (6-mer frequency, TF over GST control); in the test with ELK4, 1.32 fold enrichment (6-mer frequency, TF over GST control); in the test with ETV2, 1.53 fold enrichment (6-mer frequency, TF over GST control); with ELF3, 1.38 fold enrichment (6-mer frequency, TF over GST control); with CRX it was 1.3 fold enrichment (6-mer frequency, TF over GST control). In addition, the binding signal in the test with ETV1 was 1.34 fold enrichment (6-mer frequency, TF over GST control).
